# Reference: PubChem BioAssay (EPA / NIEHS)
# Several values for one entry are separate records, joined by “and”; a condition that tells them apart may be missing. Equal entries are not always repeated. Records with an inconclusive call do not appear. Activity calls are given as the source filed them. Rule for the calls, unless noted: active = hit-call score of the fitted dose curve at least 0.9, where 1 is the maximum; inconclusive = response in the unintended direction; inactive = score below 0.9.
# Assays:
# [1] = molecular target: Agonist Androgen Response Element (ARE), AR (gene 367) (UniProt P10275); test: OT_AR_ARELUC_AG_1440: Odyssey Thera (OT) 24-hour CHO-K1 Luciferase Assay for Agonist Androgen Response Element (ARE) (AID 2283379)
# Outline: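 CHO-K1 cells carrying an ARE-driven luciferase reporter were exposed to compounds for 24 h. Luminescence was then read after adding a D-luciferin/ATP mix, and activity was scored as a gain in signal over DMSO vehicle.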
# [2] = molecular target: Estrogen receptor beta (Homo sapiens) (UniProt Q92731); test: OT_ER_ERbERb_1440: Odyssey Thera (OT) 24-hour HEK293T Protein-Complementation Assay for Estrogen Receptor-beta/-beta Homodimer (AID 2283380);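 note: scored as signal increase over DMSO baseline for both agonists and antagonists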
# Outline: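 HEK293T cells stably expressing ER beta LBD (aa 310-547) homodimer fragment-complementation reporter, dosed 24 h. Cells formaldehyde-fixed, Draq5-stained; gain in nuclear (agonist) or nuclear plus cytoplasmic (antagonist) fluorescence versus DMSO read by laser scanning cytometry.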
# [3] = molecular target: Bile acid receptor (Homo sapiens) (UniProt Q96RI1); test: OT_FXR_FXRSRC1_0480: Odyssey Thera (OT) 8-hour HEK293T Protein-Complementation Assay for Farnesoid X receptor/SRC-1 Co-activator (AID 2283383)
# Outline: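 Human kidney HEK293T cells carried FXR/SRC-1 fragment-complementation constructs. Compounds were added and incubated 8 h. Reporter reassembly upon receptor–co-activator interaction was then quantified by fluorescence, with curves fitted in the positive direction relative to DMSO.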
# [4] = molecular target: Bile acid receptor (Homo sapiens) (UniProt Q96RI1); test: OT_FXR_FXRSRC1_1440: Odyssey Thera (OT) 24-hour HEK293T Protein-Complementation Assay for Farnesoid X receptor/SRC-1 Co-activator (AID 2283384)
# Outline: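 Compounds are applied to human kidney HEK293T cells expressing bait and prey fused to reporter protein fragments; after 24 h, reconstituted reporter fluorescence is measured. Activity is fitted as signal gain over DMSO.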
# [5] = molecular target: Estrogen receptor (Homo sapiens) (UniProt P03372); test: OT_ERa_GFPERaERE_0480: Odyssey Thera (OT) 8-hour HeLa Transcription Induction Assay for Estrogen Receptor (AID 2283381; active = hit-call score of the fitted dose curve at least 0.9, where 1 is the maximum; inactive = score below 0.9)
# Outline: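 Fluorescent reporter signal, imaged by microscopy and scored with image-analysis algorithms, was taken 8 h after chemical dosing of HeLa cells; activity was fitted upward relative to DMSO.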
# [6] = molecular target: Estrogen receptor (Homo sapiens) (UniProt P03372); test: OT_ERa_GFPERaERE_0120: Odyssey Thera (OT) 2-hour HeLa Transcription Induction Assay for Estrogen Receptor (AID 2283382)
# Outline: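 HeLa, 384-well, 2 h chemical exposure; GFP reporter induction (ERE), fluorescence microscopy; high content image analysis; positive fitting direction vs DMSO.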
# [7] = molecular target: Retinoic acid receptor RXR-alpha (Homo sapiens) (UniProt P19793); test: OT_NURR1_NURR1RXRa_0480: Odyssey Thera (OT) 8-hour HEK293T Protein Complementation Assay for Nurr1/retinoid X receptor (RXR) (AID 2283385)
# Outline: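 8 h compound exposure, HEK293T; Nurr1/RXRα fragment complementation; fluorescence intensity; positive fitting direction vs DMSO baseline.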
# Agonist Androgen Response Element (ARE), AR (gene 367), sequence (P10275 whole entry, looked up): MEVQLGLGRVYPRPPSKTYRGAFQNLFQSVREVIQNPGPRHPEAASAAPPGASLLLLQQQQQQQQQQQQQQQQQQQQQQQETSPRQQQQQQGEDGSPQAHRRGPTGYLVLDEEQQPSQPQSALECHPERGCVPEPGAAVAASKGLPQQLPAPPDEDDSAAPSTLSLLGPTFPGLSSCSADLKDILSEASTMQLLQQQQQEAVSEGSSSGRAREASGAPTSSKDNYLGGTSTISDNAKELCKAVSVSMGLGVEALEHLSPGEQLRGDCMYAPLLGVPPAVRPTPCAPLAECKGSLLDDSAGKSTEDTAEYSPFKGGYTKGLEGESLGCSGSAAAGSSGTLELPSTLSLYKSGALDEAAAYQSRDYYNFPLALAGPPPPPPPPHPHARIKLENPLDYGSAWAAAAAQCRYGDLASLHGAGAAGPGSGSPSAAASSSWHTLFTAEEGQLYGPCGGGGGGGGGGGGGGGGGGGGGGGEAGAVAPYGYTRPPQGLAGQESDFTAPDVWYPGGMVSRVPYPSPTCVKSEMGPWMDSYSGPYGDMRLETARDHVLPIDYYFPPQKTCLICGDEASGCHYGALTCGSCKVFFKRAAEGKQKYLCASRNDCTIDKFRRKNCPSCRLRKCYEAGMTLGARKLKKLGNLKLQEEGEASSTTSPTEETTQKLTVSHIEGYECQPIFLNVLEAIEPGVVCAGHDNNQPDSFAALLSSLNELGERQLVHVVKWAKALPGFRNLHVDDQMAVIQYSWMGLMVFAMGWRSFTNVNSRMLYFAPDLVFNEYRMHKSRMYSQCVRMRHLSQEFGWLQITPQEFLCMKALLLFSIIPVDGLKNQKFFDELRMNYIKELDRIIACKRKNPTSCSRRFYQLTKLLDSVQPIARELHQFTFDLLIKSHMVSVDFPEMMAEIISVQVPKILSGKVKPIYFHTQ
# Estrogen receptor (Homo sapiens), sequence (P03372 whole entry, looked up): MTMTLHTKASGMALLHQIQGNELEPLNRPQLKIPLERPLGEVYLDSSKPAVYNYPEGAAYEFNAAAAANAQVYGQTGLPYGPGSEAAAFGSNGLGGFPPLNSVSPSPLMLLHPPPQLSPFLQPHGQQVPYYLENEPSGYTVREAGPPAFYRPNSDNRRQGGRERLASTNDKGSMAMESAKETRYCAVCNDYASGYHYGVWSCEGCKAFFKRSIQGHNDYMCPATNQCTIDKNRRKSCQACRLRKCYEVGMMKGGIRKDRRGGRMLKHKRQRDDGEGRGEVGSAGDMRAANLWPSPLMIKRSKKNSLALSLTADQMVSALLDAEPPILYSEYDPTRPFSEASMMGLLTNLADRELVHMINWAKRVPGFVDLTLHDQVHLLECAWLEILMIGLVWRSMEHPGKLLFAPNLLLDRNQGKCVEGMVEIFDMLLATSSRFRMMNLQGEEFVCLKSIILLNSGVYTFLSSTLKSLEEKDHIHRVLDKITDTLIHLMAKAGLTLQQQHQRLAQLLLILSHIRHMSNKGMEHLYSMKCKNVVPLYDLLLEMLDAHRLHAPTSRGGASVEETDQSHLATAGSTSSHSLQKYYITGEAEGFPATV
# Bile acid receptor (Homo sapiens), sequence (Q96RI1 whole entry, looked up, the tested form may be a part): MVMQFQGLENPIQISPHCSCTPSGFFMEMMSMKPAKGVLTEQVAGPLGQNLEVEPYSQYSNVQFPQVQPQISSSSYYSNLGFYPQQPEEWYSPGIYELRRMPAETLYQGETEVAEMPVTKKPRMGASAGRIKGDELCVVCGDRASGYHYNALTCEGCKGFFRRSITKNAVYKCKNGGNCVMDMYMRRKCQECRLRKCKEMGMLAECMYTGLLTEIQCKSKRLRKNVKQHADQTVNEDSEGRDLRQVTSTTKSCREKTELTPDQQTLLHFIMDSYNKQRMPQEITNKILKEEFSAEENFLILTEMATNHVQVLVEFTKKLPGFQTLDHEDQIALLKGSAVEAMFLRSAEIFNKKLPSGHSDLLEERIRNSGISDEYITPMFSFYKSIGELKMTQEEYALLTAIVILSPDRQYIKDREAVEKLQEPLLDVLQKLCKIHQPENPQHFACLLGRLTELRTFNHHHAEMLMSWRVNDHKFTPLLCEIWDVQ
# Estrogen receptor beta (Homo sapiens), sequence (Q92731 whole entry, looked up, the tested form may be a part): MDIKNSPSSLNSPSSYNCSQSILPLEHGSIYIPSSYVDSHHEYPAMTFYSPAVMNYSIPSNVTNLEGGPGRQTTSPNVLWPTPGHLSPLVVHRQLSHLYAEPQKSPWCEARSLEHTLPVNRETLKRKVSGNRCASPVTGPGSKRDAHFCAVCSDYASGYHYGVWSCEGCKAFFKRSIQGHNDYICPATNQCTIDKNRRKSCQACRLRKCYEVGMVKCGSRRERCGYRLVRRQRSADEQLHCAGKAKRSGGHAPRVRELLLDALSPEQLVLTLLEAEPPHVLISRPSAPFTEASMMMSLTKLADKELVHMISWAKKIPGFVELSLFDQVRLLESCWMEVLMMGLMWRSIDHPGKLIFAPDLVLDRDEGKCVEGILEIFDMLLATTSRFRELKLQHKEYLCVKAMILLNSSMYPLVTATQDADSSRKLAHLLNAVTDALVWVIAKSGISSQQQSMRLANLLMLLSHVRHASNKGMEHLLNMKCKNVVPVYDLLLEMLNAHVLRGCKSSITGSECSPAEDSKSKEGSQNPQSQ
# Retinoic acid receptor RXR-alpha (Homo sapiens), sequence (P19793 whole entry, looked up, the tested form may be a part): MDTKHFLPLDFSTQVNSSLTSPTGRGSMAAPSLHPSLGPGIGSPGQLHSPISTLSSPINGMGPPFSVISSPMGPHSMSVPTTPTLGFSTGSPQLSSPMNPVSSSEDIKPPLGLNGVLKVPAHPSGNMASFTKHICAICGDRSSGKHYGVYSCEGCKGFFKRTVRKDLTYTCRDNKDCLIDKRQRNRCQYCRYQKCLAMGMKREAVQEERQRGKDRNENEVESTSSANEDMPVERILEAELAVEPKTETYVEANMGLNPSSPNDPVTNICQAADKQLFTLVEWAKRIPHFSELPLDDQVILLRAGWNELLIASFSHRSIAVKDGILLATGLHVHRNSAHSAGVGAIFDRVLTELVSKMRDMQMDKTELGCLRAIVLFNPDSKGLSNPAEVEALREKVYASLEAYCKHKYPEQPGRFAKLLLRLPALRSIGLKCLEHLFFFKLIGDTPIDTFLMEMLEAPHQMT
compound,measurement,setting,value
C=CCCCCCCCCCCCC,outcome,[1],inactive
same,outcome,[2],inactive
same,outcome,[3],inactive
same,outcome,[4],inactive
O=[Si]=O,outcome,[2],inactive
same,outcome,[5],inactive
same,outcome,[6],inactive
CC(C)(O)c1ccc(CNC(=O)c2cccnc2Oc2ccc(F)cc2)cc1,outcome,[2],inactive
CC1=C(C)S(=O)(=O)CCS1(=O)=O,outcome,[1],inactive
same,outcome,[2],inactive
same,outcome,[5],inactive
same,outcome,[6],inactive
CO[C@@H]1COCC[C@@H]1N[C@@H]1CC[C@@](C(=O)N2CCc3ncc(C(F)(F)F)cc3C2)(C(C)C)C1,outcome,[2],inactive
O=C(NS(=O)(=O)/C=C/c1cccs1)c1ccc(F)cc1Br,outcome,[1],inactive
same,outcome,[2],inactive
same,outcome,[5],inactive
same,outcome,[6],inactive
same,outcome,[3],inactive
same,AC50,[4],1.72 µM (active)
same,AC50,[7],29.6 µM (active)
Oc1ccccc1O,AC50,[2],31 µM (active)
CCCCCCCCCCCCCCCCO,outcome,[2],inactive
same,outcome,[5],inactive
same,outcome,[6],inactive
NC=O,outcome,[2],inactive
Oc1ccc(O)cc1,AC50,[2],26.4 µM (active)
same,outcome,[5],inactive
same,outcome,[6],inactive
O=C1OC(c2ccc(O)cc2)(c2ccc(O)cc2)c2ccccc21,outcome,[1],inactive
same,AC50,[2],11.9 µM (active)
same,outcome,[7],inactive
O=C1CCCCC1,outcome,[1],inactive
same,outcome,[2],inactive
same,outcome,[5],inactive
same,outcome,[6],inactive
C#CC(O)C(CC)CCCC (stereo not drawn),outcome,[1],inactive
same,outcome,[2],inactive
same,AC50,[7],28.8 µM (active)
CC(=O)OCC(COC(C)=O)OC(C)=O,outcome,[2],inactive
CCCCCCCC(=O)OC,outcome,[2],inactive
same,outcome,[5],inactive
same,outcome,[6],inactive
CCCCOC(=O)CCCCC(=O)OCCCC,outcome,[2],inactive
CC(C)(C)c1ccccc1,outcome,[2],inactive
CCCCCCCCCC[N+](C)(C)[O-],outcome,[1],inactive
same,outcome,[2],inactive
same,outcome,[5],inactive
same,outcome,[6],inactive
O=C1O[C@H]([C@H](O)CO)C(O)=C1O,outcome,[2],inactive
NCCOCCOCCN,outcome,[1],inactive
same,outcome,[2],inactive
CC(N)=O,outcome,[2],inactive
C/C=C/C=C/C(=O)O,outcome,[2],inactive
O=C(Oc1ccccc1)c1cccc(C(=O)Oc2ccccc2)c1,outcome,[1],inactive
same,outcome,[2],inactive
same,AC50,[3],72 µM (active)
same,outcome,[4],inactive
Cc1c(C)c2c(c(C)c1O)CCC(C)(COc1ccc(CC3SC(=O)NC3=O)cc1)O2 (stereo not drawn),outcome,[1],inactive
same,outcome,[2],inactive
same,outcome,[5],inactive
same,outcome,[6],inactive
same,AC50,[3],20 µM (active)
same,AC50,[4],18.2 µM (active)
same,AC50,[7],67.9 µM (active) and 76 µM (active)
C/C=C/c1ccc(OC)cc1,outcome,[2],inactive
CC(=O)O[C@]1(C(C)=O)CC[C@H]2[C@@H]3C=C(Cl)C4=CC(=O)[C@@H]5C[C@@H]5[C@]4(C)[C@H]3CC[C@@]21C,outcome,[2],inactive
O=C(O)CC(O)(CC(=O)O)C(=O)O,outcome,[2],inactive
same,outcome,[5],inactive
same,outcome,[6],inactive
c1ccc2occc2c1,outcome,[5],inactive
same,outcome,[6],inactive
same,outcome,[4],inactive
same,outcome,[7],inactive
COC(=O)CCCC(=O)OC,outcome,[4],inactive
CCCCC(CC)COP(=O)(OCC(CC)CCCC)OCC(CC)CCCC (stereo not drawn),outcome,[2],inactive
same,AC50,[3],15.6 µM (active)
same,AC50,[4],67.1 µM (active)
same,outcome,[7],inactive
